Cruzain Triton: inhibitors of Trypanosoma cruzi cruzain with detergent; P25779; purified cruzain, Z-FR-AMC fluorescence, 0.01% Triton; Potency, µM, for the others: max response, negative = inhibition, actives largely listed as inhibitors; 200,000 tested, 0.43% active; AID 1478;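 further: plate controls were neutral wells for no effect and buffer without enzyme for full effect; nearly all actives have a fitted effect of over 40% in size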
Target sequence (P25779 123-467 limits assumed): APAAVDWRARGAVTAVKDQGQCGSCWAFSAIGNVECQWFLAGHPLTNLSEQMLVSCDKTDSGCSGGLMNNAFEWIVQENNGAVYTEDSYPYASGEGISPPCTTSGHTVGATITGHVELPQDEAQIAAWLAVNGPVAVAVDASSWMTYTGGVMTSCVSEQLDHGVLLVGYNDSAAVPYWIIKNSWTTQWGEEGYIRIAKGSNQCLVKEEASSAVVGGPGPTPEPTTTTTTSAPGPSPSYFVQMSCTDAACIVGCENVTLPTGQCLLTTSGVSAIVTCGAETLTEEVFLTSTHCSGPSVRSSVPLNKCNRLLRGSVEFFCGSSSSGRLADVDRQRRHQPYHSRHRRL
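Sodium acetate buffer (100 mM, pH 5.5) containing 5 mM DTT and 0.01% Triton X-100 hosted 1.5 nM cruzain and test compound for 15 min at room temperature. Cleavage of 2 uM Z-FR-AMC was then tracked by fluorescence.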
Cruzain inh noDet: inhibitors of Trypanosoma cruzi cruzain without detergent | 200,000 tested, 2.3% active | purified cruzain, Z-FR-AMC fluorescence, no detergent | P25779 | Potency, µM, without a hit: max response, negative = inhibition, hits mostly inhibitors;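 further: plate controls were enzyme without inhibitor for no effect and buffer without enzyme for full effect; nearly all actives have a fitted effect of over 40% in size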
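Detergent-free condition (0.00005% Triton X-100) in acetate buffer pH 5.5 with DTT. 1.5 nM enzyme and compound were pre-mixed 15 min, then 2 uM Z-FR-AMC substrate added; reaction progress from fluorescence change between first and third reads (60 s).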
Numbers without * were called inactive; ? = inconclusive. Compounds with a hit are over-represented: about 2.4% of the library has one in this group of screens. The call rests on the fitted dose curve; in most records, active means well fitted curve in the direction sought with a large enough effect; inconclusive means small, poorly fitted or top-dose-only effect, or another doubt; inactive means no such curve, though single readings can be large; an effect the other way counts as inactive or inconclusive. Potency means the concentration at half of the fitted maximal effect.

SMILES	Cruzain Triton	Cruzain inh noDet
CCOc1ccc2c(c1)nc(SCC(=O)c1cccs1)n2C	-1.7%	9.6%
Cc1nc(NC(=O)CSc2nnc(-c3ccccc3)c(-c3ccccc3)n2)c(Cl)cc1Cl	-12.5%	?
COc1ccc(CN=CC2=C(O)CNC2=O)cc1	8.3%	-2.2%
O=C(OCC1OC(n2ccc(=O)[nH]c2=O)C(O)C1OC(=O)c1ccccc1)c1ccccc1 (stereo not given)	-0.3%	0.2%
COc1cccc(NC(=O)CSc2nnc(COc3ccc(Cl)cc3)o2)c1	-5.2%	?
Cc1ccc(-c2nnc(SCC(=O)Nc3ccc4c(c3)oc3ccccc34)n2C)c(Cl)c1	-4.2%	?
O=[N+]([O-])c1cc(C(F)(F)F)ccc1-n1nnc2ccccc21	-5.4%	6.0%
Cc1cc(C(=O)CN2C(=O)NC(C)(c3cccc(Br)c3)C2=O)c(C)n1Cc1ccco1 (stereo not given)	-1.0%	31.6µM*
Cc1ccc(CSCCNC(=O)/C=C/c2ccc(Cl)cc2)cc1	3.8%	12.6µM*
CCCCc1ccc(-n2nc3cc(Cl)c(NC(=O)c4ccc(OC)cc4)cc3n2)cc1	0.8%	-2.4%
CCn1c2ccccc2c2cc(NC(=O)Cc3ccc(S(=O)(=O)N4CCOCC4)s3)ccc21	-2.1%	15.8µM*
CSc1ccc(/C=C/C(=O)c2ccc(NC(C)=O)cc2)cc1	-14.1%	?
CN1C(=O)c2ccccc2Sc2ccc(NC(=O)COc3ccc(F)cc3)cc21	-3.7%	-9.0%
COc1ccc(/C=N/NC(=O)c2cccc(Br)c2)cc1Cn1cc(Cl)cn1	-1.8%	?
COc1ccc(NC(=O)c2nnn(Cc3nc(-c4cc(OC)c(OC)c(OC)c4)oc3C)c2C)cc1Cl	-0.4%	-15.4%
CCC(CC)C(=O)Nc1cc(-c2cccc(C)c2)nn1-c1ccccc1	-3.4%	2.8%
Cn1nc(C(=O)Nc2ccc(F)c(Cl)c2)c2c1-c1ccccc1S(=O)(=O)C2	2.0%	8.9%
COc1nc(Nc2ccc([N+](=O)[O-])cc2)nc(NC(C)C)n1	-13.5%	-18.9%
CC(=O)N1CCc2cc(S(=O)(=O)NC(Cc3ccccc3)C(=O)Nc3ccc(Cl)cc3)ccc21 (stereo not given)	-0.5%	-0.1%
COc1ccc([C@H]2c3cc(OC)c(OC)cc3C[C@@H](C)[C@@H]2C)cc1OC	-10.2%	?
COc1ccc(NC(=O)CSc2nc3ccccc3nc2N2CCC(C)CC2)cc1	-6.8%	?
Cc1ccc(-c2nn3c(=O)cc(CN4CCN(C(=O)c5ccc(C(C)(C)C)cc5)CC4)nc3s2)cc1	0.4%	-2.9%
CCc1ccc(OCc2nnc(NC(=O)c3cccs3)s2)cc1	1.9%	12.6µM*
Cc1ccc(C)c(CN2C(=O)c3ccccc3S(=O)(=O)c3ccc(C(=O)NCCC4=CCCCC4)cc32)c1	0.2%	31.6µM*
CC(C)COc1ccc(-c2nn(-c3ccccc3)cc2C(=O)Nc2nccs2)cc1	-2.0%	10µM*
SMILES	Cruzain Triton	Cruzain inh noDet
COc1cc(OC)cc(C(=O)NCC(=O)OCC(=O)c2cc(OC)ccc2OC)c1	-17.0%	0.0%
CCN(CC)C(=O)CN(C#N)c1nc(OC)nc(N(C)C)n1	-0.9%	-16.0%
COc1ccc(OCC(=O)OCc2cc(=O)n3cc(C)sc3n2)cc1	-5.0%	-8.4%
COc1ccc(CN2CCN(CC(O)Cn3c4ccccc4c4ccccc43)CC2)cc1 (stereo not given)	-0.4%	9.9%
CN(C)c1ccc(N=Cc2nc(-c3ccccc3)oc2OC(=O)c2cccc(Cl)c2)cc1	-23.1%	20µM*
Cc1ccccc1CCNC(=O)c1ccc(Cn2c(=O)c3cccn3c3cccnc32)cc1	-1.8%	-0.7%
CC(=O)Nc1ccc(-c2cc(-c3ccc(NC(C)=O)cc3)nc(-c3ccccc3)n2)cc1	-4.5%	15.8µM*
O=C(c1ccc(-c2ccc([N+](=O)[O-])cc2)o1)N1CCCCC1	-6.8%	-4.7%
COc1ccc(-c2onc3ccc(Cl)cc23)cc1	-5.1%	-4.7%
O=c1oc2ccc(Br)cc2cc1-c1csc(-c2ccccc2)n1	1.5%	-4.6%
COc1ccc(N(CC(=O)Nc2cccc(Cl)c2C)S(=O)(=O)c2c(C)nn(C)c2C)cc1	-6.4%	?
COCC(=O)NCCc1nc2ccccc2[nH]1	-10.7%	?
Cc1cccc(N2CCN(C(=O)c3cc4ccc5cccnc5c4[nH]3)CC2C)c1 (stereo not given)	-7.1%	12.6µM*
Cc1cccc(N2CCN(C(=O)c3ccc(Cl)c(S(=O)(=O)N4CCc5ccccc5C4)c3)CC2)c1C	-4.0%	10µM*
CCc1ccc(NC(=O)c2ccc(F)c(S(=O)(=O)N3CCc4ccccc4C3)c2)cc1	0.6%	?
Cc1ccc2nc(NCc3ccccc3)c3nncn3c2c1	-1.1%	-1.9%
Cc1cc(Cl)ccc1OC(C)C(=O)Nc1ccc(S(=O)(=O)Nc2cnc3ccccc3n2)cc1 (stereo not given)	25.1µM*	?
CCCOc1ccc(NC(=O)C(=O)NCCCN2CCOCC2)cc1	-2.8%	0.6%
CCCCOc1ccccc1NC(=O)CC1Nc2ccccc2NC1=O (stereo not given)	-0.4%	25.1µM*
CC(C)(C)C(=O)NC(=S)Nc1cc(C(F)(F)F)ccc1N1CCOCC1	-12.3%	-0.8%

Source: PubChem BioAssay (National Center for Advancing Translational Sciences (NCATS))
